The source of these data is ChEMBL document CHEMBL1157539, “Thousands of chemical starting points for antimalarial lead identification” (Nature, 2010).

In this experiment the test system is HepG2. Description: GSK_TCMDC: Percent inhibition of human HepG2 cell line. Test compounds present at 10uM. The experiment is classed as functional.
In the case of `Cl.FC(F)(F)c1cc(Nc2ccc(Oc3ccccc3)cc2)c2cc(-c3ccncc3)ccc2n1`, the Inhibition worked out at 0%.
`NCCC(=O)Nc1ccc(-c2cnc3[nH]cc(-c4ccc(C(=O)O)cc4)c3c2)cn1.O=C(O)C(F)(F)F` had an Inhibition of 0%.
As for `O=C(NC1CCCC1)c1ccc(N2CCC(NCc3cccc(C(F)(F)F)c3)CC2)cc1`, the Inhibition is on record as 11%.
The molecule `COc1ccc(-c2ccc(NC(=O)c3cccc(C#N)c3)cc2)cc1CN1CCNCC1.O=C(O)C(F)(F)F` yielded an Inhibition of 30%.
Turning to `O=C(CCN1C(=O)c2ccccc2C1=O)N1CCN(CC=Cc2ccccc2)CC1`, the Inhibition came out at 10%.
With `O=C(N[C@H]1CCN(CCc2ccc(O[C@H]3CCNC3)c(Br)c2)C1)c1ccc(Cl)c(Cl)c1.O=C(O)C(F)(F)F`, the Inhibition worked out at 28%.
`O=C(Nc1ccc(OC2CCN(Cc3ccsc3)C2)c(Cl)c1)c1ccsc1.O=C(O)C(F)(F)F` (centres undefined) displayed an Inhibition of 4%.
Regarding `Cc1ccc(S(=O)(=O)NC2CCN(CCNC(=O)Nc3cc(C)nc4ccccc34)C2)cc1` (centres undefined), the Inhibition is recorded as 0%.
`c1ccc2c3c(ccc2c1)Sc1c(ccc2ccccc12)N3` returned an Inhibition of 0%.
Turning to `COc1cc2nc(NCCc3cccc(Cl)c3)nc(NCc3ccccc3)c2cc1OC`, the Inhibition was found to be 97%.
Turning to `Cc1nc2nc(N)nc(N)c2c(C)c1Cc1cccc(C(N)=O)c1.Cl`, the Inhibition was 59%.
To `Cc1ccc(/C=C/C(=O)NCCCCCN2CCN(C(=O)Nc3ccc(Cl)c(C(F)(F)F)c3)CC2)cc1` belongs 10%.
For the molecule `Cn1nccc1C(=O)NCCNCc1ccc(-c2ccc(-c3nc4cc(C(F)(F)F)ccc4[nH]3)s2)cc1.O=C(O)C(F)(F)F`, the Inhibition is reported as 48%.
Consider `Cc1ccc(C(=O)Nc2cccc([N+](=O)[O-])c2)cc1S(=O)(=O)N1CC(C)CC(C)C1` (centres undefined), for which the Inhibition was 24%.
